Results published in PubChem BioAssay (NCI).
About 79,000 compounds went through this panel and 15% of them were active in at least one assay; those are over-represented in the sample as a whole. Rule as the data show it: active = growth inhibition above about 70%; inactive = the rest.

Columns and labels:
[1] = NCI Yeast Anticancer Drug Screen. Data for the rad50 strain (AID 155);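 also: 0% = growth of vehicle-only cultures of the same strain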; settings: S. cerevisiae rad50 strain growth inhibition; at 50.0 µM; active compounds read high
Procedure, shortened: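 Vehicle-treated cultures provide the reference for the growth inhibition reported for compound-exposed, repair-deficient yeast.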

[2] = NCI Yeast Anticancer Drug Screen. Data for the mec2-1 strain (AID 157); settings: S. cerevisiae mec2-1 strain, at 50.0 µM, active compounds read high
Procedure, shortened: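 Each compound was tested on mec2-1 yeast, a strain altered in DNA damage repair or cell cycle control. Growth inhibition is reported relative to vehicle.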

[3] = NCI Yeast Anticancer Drug Screen. Data for the sgs1 mgt1 strain (AID 161);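 also: 0% = growth of cultures given vehicle only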; settings: S. cerevisiae sgs1 mgt1 strain, at 50.0 µM, active compounds read high
Procedure, shortened: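 Genetically altered yeast, compound exposure, growth inhibition relative to vehicle.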

[4] = NCI Yeast Anticancer Drug Screen. Data for the cln2 rad14 strain (AID 165);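 also: 0% = growth equal to vehicle treated cultures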; settings: S. cerevisiae cln2 rad14 strain, at 50.0 µM, active compounds read high
Procedure, shortened: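 Test compounds were added to cln2 rad14 yeast cultures; inhibition of growth was then determined by comparison with vehicle treatment.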

[5] = NCI Yeast Anticancer Drug Screen. Data for the bub3 strain (AID 167); settings: S. cerevisiae bub3 mutant strain, at 50.0 µM, active compounds read high
Procedure, shortened: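 Mutant yeast screening strain plus compound; vehicle-treated cultures serve as the 0% inhibition reference.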

[6] = NCI Yeast Anticancer Drug Screen. Data for the mlh1 rad18 strain (AID 175); settings: S. cerevisiae mlh1 rad18 strain growth inhibition; at 50.0 µM; active compounds read high
Procedure, shortened: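 Inhibition values reflect reduced growth of mutant yeast versus vehicle-treated controls following compound exposure; the mutations affect DNA damage repair.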

Measured: growth inhibition

O=C(O)COc1ccc(F)c(F)c1F
inactive: [1] -16.1% | [2] 4.5% | [3] 21.1% | [4] -9.6% | [5] -2.75% | [6] -20.1%

CN(O)C(=O)Cc1ccccc1
inactive: [1] 3.5% | [2] 6.05% | [3] -0.1% | [4] 15.8% | [5] 13.9% | [6] 16.4%

N=C(N)c1ccncc1
inactive: [1] -0.6% | [2] 5.75% | [3] 8.45% | [4] -32% | [5] 4.75% | [6] -1.95%

CC(C)(C)CC(C)(C)c1ccc(OCCOc2ccccc2NS(=O)(=O)c2ccc(N)cc2)cc1
inactive: [1] 47.5% | [2] -0.35% | [3] 33.6% | [4] 1.1% | [5] 10.1% | [6] 23.6%

CCCCCCCC/C=C\CCCCCCCC(=O)Cl
inactive: [1] -19% | [2] -33.8% | [3] -14% | [4] -55.9% | [5] -8.85% | [6] -23.1%

COc1ccc(/C=N/N2CN(C(C)C(=O)O)B(NC34CC5CC(CC(C5)C3)C4)N=C2N)cc1OC (configuration not stated)
inactive: [1] -16.6% | [2] -14.2% | [3] 10.3% | [4] -25.2% | [5] 1.3% | [6] -6.4%

Cc1[nH]c(=O)n2c(C)nnc2c1C(=O)Nc1cc(Cl)cc(Cl)c1
inactive: [1] 15.2% | [2] -0.45% | [3] 39% | [4] 18.4% | [5] 7.5% | [6] 31.2%

CSc1c(C#N)c2c(Cl)ncnc2n1C(C)=O
inactive: [1] 1.7% | [2] 14.3% | [3] 9.95% | [4] -71.5% | [5] -7.5% | [6] 5.35%

COc1ccc(C)cc1Sc1ccc(C)cc1[N+](=O)[O-]
inactive: [1] -6.2% | [2] -6.7% | [3] -3.2% | [4] -27.5% | [5] 10% | [6] -22.9%

Clc1ccc2oc(N3CCOCC3)nc2c1
inactive: [1] 20.6% | [2] 23.6% | [3] 22% | [4] -13.4% | [5] 15.7% | [6] 4.1%

CCCC(O)C(C)[N+](=O)[O-] (configuration not stated)
inactive: [1] 7.25% | [2] 4.5% | [3] -0.65% | [4] 4.75% | [5] 4.2% | [6] 0.6%

Cc1cc(C)nc(NC(=O)COc2ccc(Cl)cc2)c1
inactive: [1] -15.7% | [2] 5.95% | [3] -20.8% | [4] -39.7% | [5] -37.5% | [6] -14.8%

O=C1CC(C(=O)O)CC(=O)CC(C(=O)O)C1 (configuration not stated)
inactive: [1] -0.7% | [2] -13.2% | [3] -10.6% | [4] -33.4% | [5] 14.9% | [6] 18.9%

Cc1ccc(/C(O)=C/c2nc3ccc([N+](=O)[O-])cc3nc2/C=C(\O)c2ccc(C)cc2)cc1
inactive: [1] 13.8% | [2] -3.45% | [3] -23.1% | [4] -28.6% | [5] -19.2% | [6] -14%

O=C1CCCC(=S)N1
inactive: [1] 3.1% | [2] 4.2% | [3] 9.35% | [4] 16.8% | [5] 14.3% | [6] 6.1%

c1ccc(-c2ccccc2-c2ccccc2)cc1
inactive: [1] 18.1% | [2] -4.8% | [3] 10.6% | [4] -2.75% | [5] -8.15% | [6] 20.8%

CCOC(=O)C(C)c1nc2cc(C(F)(F)F)ccc2[nH]c1=O (configuration not stated)
inactive: [1] 3.55% | [2] 7.1% | [3] 8.1% | [4] 7.5% | [5] 19.7% | [6] -21.2%

C(#CC[P+](c1ccccc1)(c1ccccc1)c1ccccc1)C[P+](c1ccccc1)(c1ccccc1)c1ccccc1
inactive: [1] -24.1% | [2] -16.4% | [3] 0.2% | [4] 3.55% | [5] -5.4% | [6] -10.4%

CC(=O)OCN(C)C=O
inactive: [1] 25.9% | [2] 11.3% | [3] 18.7% | [4] 14.5% | [5] 11.1% | [6] 19.6%

[O-]/[N+](=C\c1cccc(O)c1)c1ccccc1
inactive: [1] -1.75% | [2] 16.4% | [3] 11.8% | [4] -21.2% | [5] -5.5% | [6] 15%

Cc1ccc(S(=O)(=O)OCC2CCC(=O)N2)cc1 (configuration not stated)
inactive: [1] 20.4% | [2] -13.2% | [3] 0.5% | [4] -3.15% | [5] -3.9% | [6] 27.1%

CCCC[Si]CCCC
inactive: [1] 14.8% | [2] 10% | [3] 1.1% | [4] 14.6% | [5] 4.5% | [6] 11.2%

CC1c2c(ccc3ccccc23)CCC1CC1CCCc2ccc3ccccc3c21 (configuration not stated)
inactive: [1] 45.6% | [2] -6.15% | [3] 4.7% | [4] 2.2% | [5] -1% | [6] 17.7%

CCN(CC)CCN1Cc2ccccc2C1
inactive: [1] -4.8% | [2] 3.85% | [3] -1.7% | [4] -14.1% | [5] 7.4% | [6] 2.45%

OCC(O)COCCCCCCCCCCCCCC1C=CCC1 (configuration not stated)
inactive: [1] -35.8% | [2] -43.5% | [3] -35% | [4] -4.3% | [5] -23.5% | [6] -30.7%

O=C1CC2C=CC(O)C(C1)C2 (configuration not stated)
inactive: [1] -20.3% | [2] 1.65% | [3] -30.6% | [4] 21.1% | [5] -58.2% | [6] -109%

CCCCC1CCC(=O)NC1=O (configuration not stated)
inactive: [1] 4.25% | [2] 29.6% | [3] 5.8% | [4] 5.2% | [5] 14.7% | [6] 1.9%

O=C1CCCCC1C(O)(C(F)(F)F)C(F)(F)Cl (configuration not stated)
inactive: [1] -20.4% | [2] -28.9% | [3] -36.7% | [4] -13.7% | [5] -30.2% | [6] -20.1%

Nc1ccn([C@H]2CO[C@@H](CO)O2)c(=O)n1
inactive: [1] -53% | [2] -46.4% | [3] -18.7% | [4] 0.75% | [5] -14.7% | [6] -22.2%

C(=NCCN=Cc1ccccc1)c1ccccc1
inactive: [1] -10.7% | [2] -6.9% | [3] -21.8% | [4] 3.25% | [5] -11.7% | [6] -8.9%

O=C(Cn1cc[n+](CC(=O)c2ccccc2)c1)c1ccccc1
inactive: [1] -5.45% | [2] 4.7% | [3] -4% | [4] -36.6% | [5] 6.05% | [6] 63.4%

NC(Cc1ccc(S(=O)(=O)O)cc1)C(=O)NC(Cc1ccc(S(=O)(=O)O)cc1)C(=O)NC(Cc1ccc(S(=O)(=O)O)cc1)C(=O)O (configuration not stated)
inactive: [1] -4.25% | [2] -14.8% | [3] 27.1% | [4] -9.5% | [5] 9.3% | [6] -8.2%

O=C(Nc1cccc([N+](=O)[O-])c1)N1CCCC1
inactive: [1] -7.1% | [2] -16.4% | [3] -7.75% | [4] -3.9% | [5] -7.5% | [6] -20.6%

CC(C)(CCl)c1ccccc1
inactive: [1] -10.6% | [2] -3.1% | [3] -6.3% | [4] 0.75% | [5] 4% | [6] -0.55%

C=CCNC(=S)Nc1ccccc1
inactive: [1] -1.8% | [2] -9.95% | [3] 4.25% | [4] -5.1% | [5] -18.9% | [6] -11.9%

O=C(Oc1ccc([N+](=O)[O-])cc1)C(CSC(c1ccccc1)(c1ccccc1)c1ccccc1)NC(c1ccccc1)(c1ccccc1)c1ccccc1 (configuration not stated)
inactive: [1] -3.05% | [2] 20.9% | [3] 6.5% | [4] -19.8% | [5] -3.6% | [6] 23.9%

N[C@@H](CO)[C@@H](O)c1ccc([N+](=O)[O-])cc1
inactive: [1] 1.5% | [2] -7.7% | [3] -3.9% | [4] -38.5% | [5] 1.5% | [6] -4.6%

Cc1cc(=O)[nH]c(Nc2nc3cc(C)c(C)cc3[nH]2)n1
inactive: [1] 9.6% | [2] -4.9% | [3] 2.05% | [4] 9.2% | [5] -8.2% | [6] -8.4%

NNC(=O)Cc1ccc2ccccc2c1
inactive: [1] 12.3% | [2] -32.1% | [3] 4.45% | [4] -7.05% | [5] 4.6% | [6] 12%

CCNC(=O)OCc1c(COC(=O)NCC)c(-c2ccc(Cl)c(Cl)c2)n2c1CCC2
inactive: [1] 27.4% | [2] 24.8% | [3] 35.4% | [4] 66.5% | [5] 10.4% | [6] 40.8%

Cc1cc2ccccc2c(Br)c1C
inactive: [1] 5% | [2] 4.95% | [3] 26% | [4] -36.8% | [5] -4.35% | [6] 4.7%

Clc1ccccc1OCCNC1CC1
inactive: [1] 20.7% | [2] -0.1% | [3] -10.8% | [4] -45% | [5] 4.95% | [6] 1.7%
